Experimental data from PubChem BioAssay (NCATS).
Records with an inconclusive call do not appear. A call without a number means that no potency is given here. The source made the active and inactive calls. Calls come from the whole dose curve; as a rule, active = well fitted inhibition curve with a large enough effect; inconclusive = small, poorly fitted or top-dose-only effect; inactive = flat fitted curve, though single readings scatter.

These compounds were tested against Ubiquitin carboxyl-terminal hydrolase 1 (Homo sapiens) (UniProt O94782) (assay: Inhibitors of USP1/UAF1: Pilot qHTS (AID 504865; note: nearly all actives have a fitted effect of over 35% in size)). Settings: purified USP1/UAF1, Ub-rhodamine cleavage fluorescence; series mostly up to 114 µM.
Ubiquitin carboxyl-terminal hydrolase 1 (Homo sapiens), sequence (O94782 whole entry, looked up): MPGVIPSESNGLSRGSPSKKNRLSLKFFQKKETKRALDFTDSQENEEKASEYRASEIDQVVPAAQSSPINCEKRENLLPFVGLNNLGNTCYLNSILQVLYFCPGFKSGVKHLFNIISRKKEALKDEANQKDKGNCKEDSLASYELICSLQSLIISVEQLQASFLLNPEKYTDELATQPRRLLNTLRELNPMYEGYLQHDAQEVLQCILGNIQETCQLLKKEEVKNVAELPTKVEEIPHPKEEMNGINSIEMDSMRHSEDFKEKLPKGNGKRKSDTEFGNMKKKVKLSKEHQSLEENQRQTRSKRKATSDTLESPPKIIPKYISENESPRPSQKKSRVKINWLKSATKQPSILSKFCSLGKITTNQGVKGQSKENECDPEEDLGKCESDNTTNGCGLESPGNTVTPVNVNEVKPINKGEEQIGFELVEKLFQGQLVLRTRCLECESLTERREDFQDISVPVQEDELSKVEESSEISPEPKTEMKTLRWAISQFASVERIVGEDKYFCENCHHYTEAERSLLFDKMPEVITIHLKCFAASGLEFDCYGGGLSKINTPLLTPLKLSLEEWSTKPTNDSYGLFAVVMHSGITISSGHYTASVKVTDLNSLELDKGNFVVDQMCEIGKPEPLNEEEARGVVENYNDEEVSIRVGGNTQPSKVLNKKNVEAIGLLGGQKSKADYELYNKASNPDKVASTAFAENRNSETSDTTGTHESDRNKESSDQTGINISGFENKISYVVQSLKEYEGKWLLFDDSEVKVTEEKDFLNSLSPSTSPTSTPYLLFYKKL
Summary of the method: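 In 50mM HEPES pH 7.8 containing 0.5mM EDTA, 1mM TCEP, 0.1 mg/ml BSA and 0.01% Tween-20, 1nM USP1/UAF1 is exposed to compound for 15 min, then Ub-Rho (150nM final) is added and fluorescence is read over time.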
Potency is the fitted concentration of half-maximal effect.

SMILES	Potency
NCCCC(=O)O	inactive
COc1cc(C[C@H]2C(=O)OC[C@@H]2Cc2ccc(OC)c(OC)c2)ccc1O	inactive
COC1C(OC(=O)/C=C/C=C/C=C/C=C/C(=O)O)CCC2(CO2)C1C1(C)OC1CC=C(C)C (stereo not drawn)	inactive
CCCOc1ccc2nc(NC(=O)OC)sc2c1	inactive
CN(C)CCCn1cc(C2=C(c3c[nH]c4ccccc34)C(=O)NC2=O)c2ccccc21	50.1 µM (active)
C1CNCCN1	inactive
O=C(O)CC(O)(CC(=O)O)C(=O)O	inactive
CN[C@H]1CC[C@@H](c2ccc(Cl)c(Cl)c2)c2ccccc21	inactive
